Data published in ChEMBL document CHEMBL3988442, “University of Dundee, Small-Polar-MMV Screening Library” (2021).
The campaign covered roughly 53,000 compounds. About 900 (1.7%) showed an effect of 50% or more. For the sample, strong results were picked, then their nearest neighbours and some compounds at random.

test system: Mycobacterium tuberculosis; test: Cornell - Phenotypic assay to identify agents that inhibit growth of Mycobacterium tuberculosis; assay type: functional; parameters: scale not given: direction of the effect not stated beside the values; settings: 10 mM as filed; unlikely as a test dose

SMILES | Percent Effect [%]
O=S1(=O)CCC(S(=O)(=O)c2cccc(S(=O)(=O)N3CCCC3)c2)C1 (stereo not drawn) | 4.254
O=C(c1cccc2ccnn12)N1CCCC1Cn1cccn1 (stereo not drawn) | 2.312
O=C(CS(=O)(=O)Cc1cc(Cl)c2c(c1)OCO2)N1CCCCCC1 | -3.371
Cc1ccccc1CN(C)CC(O)COCc1ccccc1Cl (stereo not drawn) | -1.891
O=S(=O)(NCCCn1cncn1)c1ccc2c(c1)CCC2 | -2.394
CC(C)Nc1nc(N2CCCC2)nc2c1CN(S(C)(=O)=O)CC2 | 12.79
COc1cc(CC2CC(C(N)=O)=NO2)cc2c1OCO2 (stereo not drawn) | 13.11
Cc1nn(C)cc1S(=O)(=O)N[C@@H]1CCC[C@@H](N2CCCC2)[C@@H]1O | 19.92
Cc1cccc(OCC(O)CNCc2c(C)nn(C)c2N(C)C)c1 (stereo not drawn) | 33.74
Cc1nc(-c2ccc(CO)cc2)cc(C2CCNCC2)n1.Cl | 12.1
Cc1cc(C)n(C2=NC(NCCC(C)C)c3c(sc4c3CCCC4)N2)n1 (stereo not drawn) | 1.366
COc1ccccc1C1(CNc2nnc(C)c(C)c2C#N)CCCC1 | 86.76
CN(Cc1cccc(F)c1)C(=O)CN1CCCCC1Cn1cncn1 (stereo not drawn) | -21.34
CC(CN1CCOCC1)NC(=O)NCc1cccs1 (stereo not drawn) | -17.54
O=C1CC(c2ccccc2)c2sc(C(=O)O)c(-c3ccccc3)c2N1 (stereo not drawn) | 17.04
Cn1cc(NC(=O)Cn2c(CS(C)(=O)=O)nc3ccccc32)cn1 | -19.06
CN(C)C(=O)C1CCC2(CCN(C(=O)Nc3ccccc3)CC2)O1 (stereo not drawn) | 2.965
COc1cccc(OC2CN(C(=O)c3ccoc3C)C2)c1 | -6.916
COCC(=O)N1CCCC(c2nc(N(C)C)ncc2-c2ccccc2)C1 (stereo not drawn) | 21.17
O=S(=O)(NCCNc1ccc(-n2cccc2)nn1)c1ccccc1 | 105.3
COCCn1ccc2c(NC(=O)c3n[nH]c4c3CCC4)cccc21 | 61.23
CC(C)N1CCCC1c1nc(N(C)C)ncc1I (stereo not drawn) | 5.368
CCCNc1nc(CS(=O)(=O)c2ccccc2)cs1 | -0.8742
CC(=O)c1c(C)nn(CC(=O)Nc2ccc(F)cc2)c1C | -30.72

SMILES | Percent Effect [%]
Cn1ccc2cc(C(=O)NC3CCOC(C)(C)C3)ccc21 (stereo not drawn) | 38.28
CCc1ccccc1NC(=O)NCc1nnc(SC)n1C | -6.778
CC(Oc1ccccc1C(F)(F)F)C(=O)NCC(N)=O (stereo not drawn) | -32.94
CC1c2ncc(COCC3CC3)n2CCN1C(=O)c1ccnn1C (stereo not drawn) | 18.95
CC(C)CCNC(=O)c1csc(NC2CC2)n1 | 27.3
c1cc2c(cc1CN1CCN(Cc3noc(C4CC4)n3)CC1)OCO2 | 10.54
CC(C)NC(=O)[C@@]12CCO[C@@H]1CCN(Cc1ccc3c(c1)OCO3)C2.O=C(O)C(F)(F)F | -5.39
O=C(c1ccc[nH]1)N1CCOCC12CCCC2 | -33.44
Cl.Fc1ccc(F)c(CN2CCC(c3cc4ncccc4cn3)CC2)c1 | 106.2
Cc1cnn(C2CCCN(C(=O)CCCc3ccccn3)C2)c1 (stereo not drawn) | 2.711
CCCS(=O)(=O)N1CCN(c2ccnc(N3CCCC3)n2)CC1 | -0.1963
c1ccc2ncc(CC3CCNC3)cc2c1 (stereo not drawn) | -46.09
CN(C)C(=O)c1ccc2ccc(N3CCN(CC4CC4)CC3)n2c1 | -12.17
Cc1ocnc1CNC(=O)Nc1ccc(N2CCOC(C)C2)cc1 (stereo not drawn) | 104
CCCN1CCc2nc(N3CCOCC3)nc(NC(C)C)c2C1 | 29.26
Cc1cc(N(C)C)nc(C2(C)CCCNC2)n1 (stereo not drawn) | -30.33
Oc1ccc(N2CCN(Cc3ccc(F)cc3Br)CC2)cc1 | 105.2
CC(C)CC(=O)Nc1ccccc1Oc1ccsc1C(=O)O | 8.037
CCOC(=O)c1n[nH]cc1-c1cncn1CCCn1nc(C)cc1C.Cl | 25.38
Oc1ccc(N2CCN(Cc3cc4c(cc3Br)OCCO4)CC2)cc1 | 104.9
CCN(CC)C(=O)c1cc(C2(C)CCN(C(C)=O)CC2)nc(C)n1 | 3.743
CCCn1ncc(-c2ccnc(NC3CC(C)(C)NC(C)(C)C3)n2)c1C | -32.04
COc1ccccc1CCNC(=O)C1CCC(Cn2cnnn2)CC1 (stereo not drawn) | 3.007
Cc1nnc(SCC(=O)c2cc3c(cc2Cl)NC(=O)C3)o1 | 14.6

SMILES | Percent Effect [%]
C1CC(CN2C[C@@H]3C[C@@H](c4nnc(C5CC5)o4)O[C@@H]3C2)C1 | -19.97
Cc1ncc(C(=O)OCC2CCN(c3ccccc3)C2)s1 (stereo not drawn) | -13.58
COCCCN(C)c1nc(-c2ccncc2)nc2c1CCN(C(C)=O)C2 | -26.88
O=C(CNc1ccc(OC2CCOC2)cc1)NCc1ccc(F)cc1 (stereo not drawn) | 70.37
COc1ccccc1C1CC(=O)Nc2nc(N3CCCCC3)sc21 (stereo not drawn) | 102.8
O=C(c1cc(C2CCCC2)no1)N1CC(O)C1 | 18.4
CS(=O)(=O)N1CCCC(c2cccc(-c3ccccc3F)n2)C1 (stereo not drawn) | 29.33
O=S(=O)(NCCNc1cc(-n2cccc2)ncn1)c1cccs1 | 51.47
COCCN(C)C[C@@H]1CN(C(=O)c2ccc(OC)c(F)c2)C[C@@H]1CO | 3.272
CN(CC(O)C1CC1)C(=O)Nc1cc(F)cc(Br)c1 (stereo not drawn) | 5.584
Cc1ccc(N2N=C(C(=O)O)S(=O)(=O)c3cccnc32)cc1 | 51.3
CC(C#N)CN(C)C(=O)CCNC(=O)OC(C)(C)C (stereo not drawn) | 19.92
COCc1nc2cc(NCc3ccncc3)ccc2o1 | 39.69
COCCNC(=O)Nc1ccc(C(=O)N2CCSCC2)cc1C | -6.31
CN1CCN(c2nc(O)cc(Cc3ccccc3F)n2)CC1 | 10.81
CCOC(C)c1nc(Cn2cc(-n3cccc3)cn2)cs1 (stereo not drawn) | 56.69
O=C(NC1CCN(Cc2cccc3c2OCCO3)CC1)c1cccs1 | -12.52
Cc1ccc(-c2nnc(CCC(=O)N3CCCC3c3ccc[nH]3)o2)cc1 (stereo not drawn) | 45.95
O=C(O)c1sccc1Oc1ccc(NC(=O)C2CC2)cc1 | 55.89
COc1ccc(CN2CC(=O)N(c3ccc(C)cc3)CC2C)cc1O (stereo not drawn) | 5.464
Fc1cccc(CN2CCC(c3noc(-c4ccncc4)n3)CC2)c1F | 8.868
O=C(CC1CC1)N1CCN(Cc2ccncc2)c2ncccc2C1.O=C(O)C(F)(F)F.O=C(O)C(F)(F)F | 7.793
Cc1nc(-c2ccnn2C)cc(C2CCCN(S(C)(=O)=O)C2)n1 (stereo not drawn) | 29.58
CCc1ncnc(N2CCOCC2C2CC2)c1F (stereo not drawn) | 0.2478

SMILES | Percent Effect [%]
COc1ccc(CNc2ncc(-c3cc(C)no3)c(C(C)C)n2)cc1 | 36.58
CCCc1nc(NC2(COC)CCCC2)c2cnn(C)c2n1 | 21.48
CCc1cc(N(C)Cc2ccncn2)n2nc(C)c(C)c2n1 | 59.71
O=S(=O)(NCCNc1cc(-n2cccn2)ncn1)c1cccs1 | -21.67
COc1cccc(OCc2cc(C(=O)N3CC(O)C3)n[nH]2)c1 | 3.061
Cc1nc2c(c(NCc3ccc(-c4ccccn4)s3)n1)CCNCC2 | 10.6
COC(=O)C(NC(=O)c1ccco1)c1cc(F)ccc1F (stereo not drawn) | 104.5
Br.Cc1ccc(C(=O)CN(C2=NCCCCC2)c2ccccc2)cc1 | 29.09
CC(=O)N1CCC(c2ncc(C(=O)Nc3ccc(F)cc3)c(C)n2)CC1 | 4.765
Cc1ccc(CSc2nc(N)cc(NCC(=O)N3CCNCC3)n2)cc1 | -47.88
Cc1cccc(CNC(=O)CC2CCN(C(=O)C(C)C)CC2)n1 | -31.48
N#Cc1ncn(CCC(=O)Nc2ccc(F)c(F)c2)n1 | 34.8
Cc1cc(C(F)(F)F)nc(N2CCN3CCCC3C2)n1 (stereo not drawn) | -50.74
CC(=O)N1CCN(C(=O)Nc2ccccc2Cl)[C@H]2CS(=O)(=O)C[C@H]21 | 4.723
Cc1ccc(CN2CCc3onc(C(=O)NC(C)C)c3C2)o1.O=C(O)C(F)(F)F | 1.183
NCCc1nc(N(Cc2cncs2)C2CC2)c2ccccc2n1 | -19.06
Cl.Cl.Clc1cccc(C[C@@H]2NCCC[C@@H]2Nc2ccccc2)c1 | 55.37
Cc1nc(Nc2cnccn2)cc(C2CCCN(C(C)C)C2)n1 (stereo not drawn) | -5.253
O=C(CC1CCCC1)N1CCC(c2noc(-c3ccccn3)n2)CC1 | 12.79
c1cnnc(N2CCCC2CNCc2nc3ccccc3o2)c1 (stereo not drawn) | 108.2
CCNC(=O)[C@@H]1C[C@H](NC(=O)Cn2ccnc2)CN1Cc1ccsc1 | 104.2
